PubChem BioAssay (NCI)
Compounds without any hit were thinned out: in the full panel of roughly 79,000, 15% have a hit. Active and inactive are the calls of the source. No stated cut-off is given here; in the data, active means growth inhibition above about 70%; inactive means the rest.

assay: NCI Yeast Anticancer Drug Screen. Data for the rad18 strain (AID 177); settings: S. cerevisiae rad18 mutant growth inhibition; at 1.2 µM; active compounds read high
Summary of the method: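 Inhibition values reflect reduced yeast growth compared with vehicle-treated controls, using a strain engineered with a DNA damage repair defect.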

| Structure (SMILES) | growth inhibition |
| --- | --- |
| CC(C)c1ccccc1NC(=O)/C(Cl)=C(\Cl)C(=O)O | 0% (inactive) |
| O=[N+]([O-])C(=C(Sc1ccccc1)Sc1ccccc1)C(Cl)=C(Cl)Cl | 15% (inactive) |
| C(=C\c1ccccc1)/COc1ccccc1C(N1CCOCC1)n1nc2ccccc2n1 (centres undefined) | -2% (inactive) |
| O=C1C(Nc2ccccc2)=C(Oc2ccccc2)C(=O)c2ccccc21 | -4% (inactive) |
| CCN(CC)CCN1C(=O)c2cccc3cc(OC)cc(c23)C1=O | 7% (inactive) |

same assay, conditions: S. cerevisiae rad18 mutant growth inhibition; at 3.7 µM; active compounds read high

| Structure (SMILES) | growth inhibition |
| --- | --- |
| O=CC=C(c1ccccc1)c1ccccc1 | 26% (inactive) |
| FC(F)(F)c1nc2nc(Cl)c(Cl)nc2n1CCCN1CCOCC1 | 6% (inactive) |
| BrCC[P+](c1ccccc1)(c1ccccc1)c1ccccc1 | -42% (inactive) |
| N#CSc1ccc(S(N)(=O)=O)cc1 | -45% (inactive) |
| O=[N+]([O-])c1ccc2nc3ccccc3cc2c1 | 32% (inactive) |
| O=C(NC(Nc1ccc(F)c(Cl)c1)(C(F)(F)F)C(F)(F)F)C(C(F)(F)F)C(F)(F)F | 14% (inactive) |
| O=C(/C=C\c1ccc(Cl)cc1Cl)c1cccs1 | 6% (inactive) |
| O=C(NCCCCNCCCNC(=O)c1cc(-c2ccccc2)nc2ccccc12)c1cc(-c2ccccc2)nc2ccccc12 | -1% (inactive) |
| NC(=NCc1ccccc1)N/N=C\c1ccnc2ccccc12 | -3% (inactive) |
| COc1cc(C2C3=C(COC3=O)Oc3cc4c(cc32)OCO4)ccc1O (centres undefined) | -6% (inactive) |
| C#CCCCc1ccccc1 | -49% (inactive) |
| CCc1ccc(NS(=O)(=O)c2ccccc2)c([N+](=O)[O-])c1 | 6% (inactive) |
| COc1ccc(C2c3cc4c(cc3OC(C)(O)C2C)OCO4)c(OC)c1 (centres undefined) | -2% (inactive) |
| COC(=O)c1ccc(CCC2=CC(=O)C(Br)=CC2=O)cc1 | -8% (inactive) |
| NNC(=O)CCc1ccc2ccc3ccccc3c2c1 | 15% (inactive) |
| Cn1c2ccccc2c(=O)c2cc(NC(=O)CCCCC(=O)Nc3ccc4c(c3)c(=O)c3ccccc3n4C)ccc21 | 0% (inactive) |
| CC(CC(C)(C)[N+](C)(C)C)[N+](C)(C)C (centres undefined) | 8% (inactive) |
| CC1CCN(CCC(=O)c2ccc(Cl)cc2)CC1 | 18% (inactive) |
| CCCCCCCCCCCCCCC(C(=O)[O-])[n+]1ccccc1 (centres undefined) | 8% (inactive) |

| Structure (SMILES) | growth inhibition |
| --- | --- |
| CNC1C(OC2C(OC3C(O)C(O)C(N=C(N)N)C(O)C3N=C(N)N)OC(C)C2(O)CO)OC(CO)C(O)C1O (centres undefined) | 10% (inactive) |
| O=C(O)c1ccccc1-c1ccccc1C(=O)Nc1ccc2c(c1)Cc1ccccc1-2 | 7% (inactive) |
| O=[N+]([O-])c1cccc2nc3ccccc3c(NCCCN3CCOCC3)c12 | 96% (active) |
| C=CC(C)(O)CCC1C(=C)C(O)CC2C(C)(C)CCCC12C (centres undefined) | -19% (inactive) |
| CN1c2ccc(Cl)cc2C(=O)NC1c1ccc([N+](=O)[O-])s1 (centres undefined) | 25% (inactive) |
| [O-][n+]1c2ccc(O)cc2nc2ccc(Br)cc21 | 21% (inactive) |
| O=C1c2ccccc2-c2nc3ccccc3nc21 | -38% (inactive) |
| CCCCN1C(=O)N(c2ccc(OCC)cc2)C2N(CCCC)C1C(C)(C)C2(C)C (centres undefined) | 0% (inactive) |
| CO[C@H]1C[C@](C)(O)Cc2cc3c(c(O)c21)C(=O)c1c(O)cc2c(c1C3=O)O[C@@H]1O[C@@]2(C)[C@H](O)[C@@H](N(C)C)[C@@H]1O | -27% (inactive) |
| COc1cc2c(cc1[N+](=O)[O-])C(=O)C(Br)(Br)CCC2 | 64% (inactive) |
| O=C1OC(CCl)CN1/N=C/c1ccc([N+](=O)[O-])o1 (centres undefined) | 72% (active) |
| CN(C)CCOc1ccc2c(c1)C/C(=C/c1ncc([N+](=O)[O-])n1C)C2=O | 90% (active) |
| CCCCCCCCCCCCCCCCCCN(C)CC(COP(=O)([O-])OCC[N+](C)(C)C)OC (centres undefined) | 11% (inactive) |
| CC(C)c1ccccc1NC(=O)/C(Cl)=C(\Cl)C(=O)O | 0% (inactive) |
| O=[N+]([O-])C(=C(Sc1ccccc1)Sc1ccccc1)C(Cl)=C(Cl)Cl | 43% (inactive) |
| C(=C\c1ccccc1)/COc1ccccc1C(N1CCOCC1)n1nc2ccccc2n1 (centres undefined) | -7% (inactive) |
| O=C1C(Nc2ccccc2)=C(Oc2ccccc2)C(=O)c2ccccc21 | 4% (inactive) |
| CCN(CC)CCN1C(=O)c2cccc3cc(OC)cc(c23)C1=O | -2% (inactive) |

same assay, conditions: S. cerevisiae rad18 mutant growth inhibition; at 11.0 µM; active compounds read high

| Structure (SMILES) | growth inhibition |
| --- | --- |
| O=CC=C(c1ccccc1)c1ccccc1 | 25% (inactive) |
| FC(F)(F)c1nc2nc(Cl)c(Cl)nc2n1CCCN1CCOCC1 | 31% (inactive) |
| BrCC[P+](c1ccccc1)(c1ccccc1)c1ccccc1 | 54% (inactive) |
| N#CSc1ccc(S(N)(=O)=O)cc1 | -57% (inactive) |
| O=[N+]([O-])c1ccc2nc3ccccc3cc2c1 | 67% (inactive) |
| O=C(NC(Nc1ccc(F)c(Cl)c1)(C(F)(F)F)C(F)(F)F)C(C(F)(F)F)C(F)(F)F | 40% (inactive) |
| O=C(/C=C\c1ccc(Cl)cc1Cl)c1cccs1 | 29% (inactive) |
| O=C(NCCCCNCCCNC(=O)c1cc(-c2ccccc2)nc2ccccc12)c1cc(-c2ccccc2)nc2ccccc12 | -1% (inactive) |
| NC(=NCc1ccccc1)N/N=C\c1ccnc2ccccc12 | 0% (inactive) |
| COc1cc(C2C3=C(COC3=O)Oc3cc4c(cc32)OCO4)ccc1O (centres undefined) | 3% (inactive) |
| C#CCCCc1ccccc1 | -58% (inactive) |
| CCc1ccc(NS(=O)(=O)c2ccccc2)c([N+](=O)[O-])c1 | 15% (inactive) |
| COc1ccc(C2c3cc4c(cc3OC(C)(O)C2C)OCO4)c(OC)c1 (centres undefined) | 1% (inactive) |
| COC(=O)c1ccc(CCC2=CC(=O)C(Br)=CC2=O)cc1 | -8% (inactive) |
| NNC(=O)CCc1ccc2ccc3ccccc3c2c1 | -8% (inactive) |
| Cn1c2ccccc2c(=O)c2cc(NC(=O)CCCCC(=O)Nc3ccc4c(c3)c(=O)c3ccccc3n4C)ccc21 | 3% (inactive) |
| CC(CC(C)(C)[N+](C)(C)C)[N+](C)(C)C (centres undefined) | 14% (inactive) |
| CC1CCN(CCC(=O)c2ccc(Cl)cc2)CC1 | 17% (inactive) |
| CCCCCCCCCCCCCCC(C(=O)[O-])[n+]1ccccc1 (centres undefined) | 24% (inactive) |

| Structure (SMILES) | growth inhibition |
| --- | --- |
| CNC1C(OC2C(OC3C(O)C(O)C(N=C(N)N)C(O)C3N=C(N)N)OC(C)C2(O)CO)OC(CO)C(O)C1O (centres undefined) | 5% (inactive) |
| O=C(O)c1ccccc1-c1ccccc1C(=O)Nc1ccc2c(c1)Cc1ccccc1-2 | 17% (inactive) |
| O=[N+]([O-])c1cccc2nc3ccccc3c(NCCCN3CCOCC3)c12 | 97% (active) |
| C=CC(C)(O)CCC1C(=C)C(O)CC2C(C)(C)CCCC12C (centres undefined) | -15% (inactive) |
| CN1c2ccc(Cl)cc2C(=O)NC1c1ccc([N+](=O)[O-])s1 (centres undefined) | 81% (active) |
| [O-][n+]1c2ccc(O)cc2nc2ccc(Br)cc21 | 57% (inactive) |
| O=C1c2ccccc2-c2nc3ccccc3nc21 | -28% (inactive) |
| CCCCN1C(=O)N(c2ccc(OCC)cc2)C2N(CCCC)C1C(C)(C)C2(C)C (centres undefined) | 27% (inactive) |
| CO[C@H]1C[C@](C)(O)Cc2cc3c(c(O)c21)C(=O)c1c(O)cc2c(c1C3=O)O[C@@H]1O[C@@]2(C)[C@H](O)[C@@H](N(C)C)[C@@H]1O | -29% (inactive) |
| COc1cc2c(cc1[N+](=O)[O-])C(=O)C(Br)(Br)CCC2 | 96% (active) |
| O=C1OC(CCl)CN1/N=C/c1ccc([N+](=O)[O-])o1 (centres undefined) | 91% (active) |
| CN(C)CCOc1ccc2c(c1)C/C(=C/c1ncc([N+](=O)[O-])n1C)C2=O | 91% (active) |
| CCCCCCCCCCCCCCCCCCN(C)CC(COP(=O)([O-])OCC[N+](C)(C)C)OC (centres undefined) | 98% (active) |
| CC(C)c1ccccc1NC(=O)/C(Cl)=C(\Cl)C(=O)O | 1% (inactive) |
| O=[N+]([O-])C(=C(Sc1ccccc1)Sc1ccccc1)C(Cl)=C(Cl)Cl | 66% (inactive) |
| C(=C\c1ccccc1)/COc1ccccc1C(N1CCOCC1)n1nc2ccccc2n1 (centres undefined) | 6% (inactive) |
| O=C1C(Nc2ccccc2)=C(Oc2ccccc2)C(=O)c2ccccc21 | 4% (inactive) |
| CCN(CC)CCN1C(=O)c2cccc3cc(OC)cc(c23)C1=O | -13% (inactive) |
